In PubChem BioAssay (EPA / NIEHS):
Values joined by “and” are separate entries in the source; they are usually repeats but may differ in a detail not shown here. Equal entries are not always repeated. Inconclusive results are not listed. Some structures have more than one record in an assay (separate samples or runs), and their calls can disagree. Active and inactive are the calls of the source. Rule for the calls, unless noted: active = hit-call score of the fitted dose curve at least 0.9, where 1 is the maximum; inconclusive = response in the unintended direction; inactive = score below 0.9.

Tests used:
[1] = Tanguay_ZF_120hpf_TR_legacy: (Legacy) Oregon State University Tanguay Lab 120 Hour Post-fertilization zebrafish Assay for Touch Response (AID 2283667)
Procedure, shortened: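 Tropical 5D wild-type zebrafish embryos statically exposed to 120 hpf at 28°C, sealed and dark-covered, 0.64% DMSO final; touch response scored as present/absent by brightfield microscopy at 120 hpf. Trimethyltin chloride 5 uM positive control; dead embryos not scored.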

[2] = read-out: sulfotransferase (SULT2A), SULT2A1 (gene 6822); test: CLD_SULT2A_6hr: CellzDirect (CLD) Gene Expression Assay for sulfotransferase (SULT2A) at 6 hours (AID 2283669);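 note: hits raise transcript level above the DMSO vehicle baseline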
Procedure, shortened: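 Primary human hepatocytes from two donor preparations were dosed daily with chemicals or 0.2% DMSO and harvested at 6 h. Transcript induction read by qNPA chemiluminescence, fitted for gain of signal relative to DMSO; morphology-based cytotoxicity annotated.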

[3] = read-out: glucuronosyltransferase (UGT1A1), UGT1A1 (gene 54658); test: CLD_UGT1A1_6hr: CellzDirect (CLD) Gene Expression Assay for glucuronosyltransferase (UGT1A1) at 6 hours (AID 2283672)
Procedure, shortened: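 Primary human hepatocytes from two donor preparations, dosed with fresh solutions in 0.2% DMSO, harvested at 6 h. UGT1A1 mRNA measured by qNPA chemiluminescence; induction fitted upward versus DMSO.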

[4] = read-out: xenobiotic metabolism (CYP1A1), CYP1A1 (gene 1543); test: CLD_CYP1A1_24hr: CellzDirect (CLD) Gene Expression Assay for xenobiotic metabolism (CYP1A1) at 24 hours (AID 2283673);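 note: CYP1A1 mRNA level by quantitative nuclease protection with chemiluminescence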
Procedure, shortened: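 Primary human hepatocytes dosed daily with fresh solutions in 0.2% DMSO vehicle. mRNA measured at 24 h by quantitative nuclease protection assay with chemiluminescence; gain-of-signal fit versus DMSO, with morphology-based cytotoxicity flags.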

[5] = read-out: ABC Transporter (ABCB11), ABCB11 (gene 8647); test: CLD_ABCB11_6hr: CellzDirect (CLD) Gene Expression Assay for ABC Transporter (ABCB11) at 6 hours (AID 2283675);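 note: hits raise ABCB11 mRNA level so AC50 marks induction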
Procedure, shortened: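 Human primary hepatocytes (two donor preparations) given fresh chemical daily at multiple concentrations, vehicle 0.2% DMSO. ABCB11 mRNA induction measured 6 h after dosing by qNPA chemiluminescence versus DMSO; cytotoxicity annotated from morphology.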

[6] = CLD_ACTIN_6hr: CellzDirect (CLD) Gene Expression Assay for Baseline Control (Actin) at 6 hours (AID 2283676);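 note: active means increased actin mRNA relative to DMSO vehicle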
Procedure, shortened: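 Primary human hepatocytes dosed with fresh chemical solutions (vehicle 0.2% DMSO), harvested at 6 h. Actin mRNA quantified by quantitative nuclease protection assay with chemiluminescent read-out, as background control relative to DMSO.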

[7] = read-out: Cytochrome P450 2B6 (Homo sapiens) (UniProt P20813); test: CLD_CYP2B6_6hr: CellzDirect (CLD) Gene Expression Assay for xenobiotic metabolism (CYP2B6) at 6 hours (AID 2283677);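 note: actives raise CYP2B6 transcript above DMSO baseline so AC50 marks an inducer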
Procedure, shortened: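 Primary human hepatocytes dosed with chemicals at multiple concentrations, vehicle 0.2% DMSO; CYP2B6 mRNA induction measured 6 h after dosing by quantitative nuclease protection assay with chemiluminescence, gain of signal fitted relative to DMSO.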

[8] = read-out: Cytochrome P450 2C19 (Homo sapiens) (UniProt P33261); test: CLD_CYP2C19_6hr: CellzDirect (CLD) Gene Expression Assay for xenobiotic metabolism (CYP2C19) at 6 hours (AID 2283678)
Procedure, shortened: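 Primary human hepatocytes from two donor preparations were dosed daily, with 0.2% DMSO as vehicle, and harvested 6 h after dosing. CYP2C19 mRNA induction was measured by qNPA chemiluminescence and fitted as gain of signal against DMSO.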

[9] = CCTE_Padilla_ZF_144hpf_TERATOSCORE: (Legacy) CCTE's 144 Hour Post-fertilization zebrafish Assay Teratoscore, Padilla Lab (AID 2283679; active = hit-call score of the fitted dose curve at least 0.9, where 1 is the maximum; inactive = score below 0.9;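 for AC50: zebrafish embryos with chorions exposed by immersion from 6-8 hpf to 5 dpf with daily renewal; teratogenicity score from eye scoring of death hatching and malformations at 144 hpf; higher score means more developmental defects relative to DMSO baseline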)
Procedure, shortened: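 Larvae scored by eye at 144 hpf for death, hatching and malformations after a day in clean Hanks'. Before that, daily-renewed exposure at 80 uM (0.4% DMSO, 26C) from roughly 6-8 hpf through 5 dpf, 4 embryos per chemical.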

[10] = read-out: Glyceraldehyde-3-phosphate dehydrogenase (Homo sapiens) (UniProt P04406); test: CLD_GAPDH_6hr: CellzDirect (CLD) Gene Expression Assay for Baseline Control (Glyceraldehyde 3-phosphate dehydrogenase) at 6 hours (AID 2283681);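 note: active means increased signal relative to DMSO vehicle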
Procedure, shortened: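 Primary human hepatocytes from two donor preparations, dosed at multiple concentrations with 0.2% DMSO vehicle; GAPDH mRNA measured 6 h after dosing by chemiluminescent quantitative nuclease protection assay (qNPA) on denatured lysates. Serves as background control; cytotoxicity annotated by morphology.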

[11] = read-out: xenobiotic metabolism (CYP1A2), CYP1A2 (gene 1544); test: CLD_CYP1A2_24hr: CellzDirect (CLD) Gene Expression Assay for xenobiotic metabolism (CYP1A2) at 24 hours (AID 2283683)
Procedure, shortened: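 Primary human hepatocytes from two donor preparations dosed daily with multiple concentrations of chemical, 0.2% DMSO vehicle. CYP1A2 mRNA at 24 h quantified by qNPA chemiluminescence; gain of signal analyzed relative to DMSO. Cytotoxicity flagged by phase-contrast morphology.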

[12] = read-out: ABC Transporter (ABCB1), ABCB1 (gene 5243); test: CLD_ABCB1_24hr: CellzDirect (CLD) Gene Expression Assay for ABC Transporter (ABCB1) at 24 hours (AID 2283684);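 for AC50: potency for increase in ABCB1 mRNA relative to DMSO vehicle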
Procedure, shortened: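 Primary human hepatocytes, two donor preparations, dosed daily with fresh solutions; vehicle 0.2% DMSO; harvested at 24 h. ABCB1 mRNA measured by quantitative nuclease protection assay (chemiluminescence); morphology-based cytotoxicity annotated.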

[13] = read-out: Cytochrome P450 2C9 (Homo sapiens) (UniProt P11712); test: CLD_CYP2C9_24hr: CellzDirect (CLD) Gene Expression Assay for xenobiotic metabolism (CYP2C9) at 24 hours (AID 2283688)
Procedure, shortened: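 Primary human hepatocytes from two donor preparations, dosed daily for two days at multiple concentrations; vehicle 0.2% DMSO. CYP2C9 mRNA induction at 24 h measured by qNPA chemiluminescence relative to DMSO; cytotoxicity annotated from morphology.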

[14] = read-out: Cytochrome P450 3A4 (Homo sapiens) (UniProt P08684); test: CLD_CYP3A4_24hr: CellzDirect (CLD) Gene Expression Assay for xenobiotic metabolism (CYP3A4) at 24 hours (AID 2283689)
Procedure, shortened: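 Primary human hepatocytes from two donors dosed daily with fresh compound for two days, 0.2% DMSO vehicle. CYP3A4 mRNA at 24 hr by qNPA chemiluminescence; gain-of-signal fit versus DMSO, cytotoxicity flagged by morphology.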

[15] = read-out: sulfotransferase (SULT2A), SULT2A1 (gene 6822); test: CLD_SULT2A_24hr: CellzDirect (CLD) Gene Expression Assay for sulfotransferase (SULT2A) at 24 hours (AID 2283694)
Procedure, shortened: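 Primary human hepatocytes from two donor preparations were dosed daily with fresh solutions, vehicle 0.2% DMSO. At 24 h, lysates went to quantitative nuclease protection (qNPA) with S1 digestion and chemiluminescent readout. Cytotoxicity was annotated from phase-contrast morphology.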

[16] = read-out: ABC Transporter (ABCB11), ABCB11 (gene 8647); test: CLD_ABCB11_48hr: CellzDirect (CLD) Gene Expression Assay for ABC Transporter (ABCB11) at 48 hours (AID 2283697)
Procedure, shortened: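 Primary human hepatocytes from two donor preparations dosed daily for two days at multiple concentrations; 0.2% DMSO vehicle. ABCB11 mRNA at 48 h by quantitative nuclease protection assay, chemiluminescence; fitted for induction versus DMSO.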

[17] = read-out: HMG-CoA synthase (HMGCS2), HMGCS2 (gene 3158); test: CLD_HMGCS2_24hr: CellzDirect (CLD) Gene Expression Assay for HMG-CoA synthase (HMGCS2) at 24 hours (AID 2283691)
Procedure, shortened: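 Primary human hepatocytes from two donor preparations, dosed daily with fresh solutions; vehicle 0.2% DMSO, 24 h harvest. HMGCS2 mRNA quantified by qNPA with S1 nuclease digestion and chemiluminescence; gain fitted versus DMSO, cytotoxicity annotated by morphology.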

[18] = read-out: glucuronosyltransferase (UGT1A1), UGT1A1 (gene 54658); test: CLD_UGT1A1_24hr: CellzDirect (CLD) Gene Expression Assay for glucuronosyltransferase (UGT1A1) at 24 hours (AID 2283696)
Procedure, shortened: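 Primary human hepatocytes from two donor preparations were dosed (0.2% DMSO vehicle) and harvested at 24 h; UGT1A1 mRNA induction was quantified by chemiluminescent qNPA, fitted as gain relative to DMSO.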

[19] = read-out: Cytochrome P450 2B6 (Homo sapiens) (UniProt P20813); test: CLD_CYP2B6_48hr: CellzDirect (CLD) Gene Expression Assay for xenobiotic metabolism (CYP2B6) at 48 hours (AID 2283699);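 note: actives raise transcript level above DMSO so potency reflects induction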
Procedure, shortened: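 Primary human hepatocytes dosed daily for two days over multiple concentrations, 0.2% DMSO vehicle; CYP2B6 mRNA quantified at 48 h by qNPA chemiluminescence. Induction fitted as gain of signal versus DMSO; cytotoxicity annotated by morphology.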

[20] = read-out: Cytochrome P450 2B6 (Homo sapiens) (UniProt P20813); test: CLD_CYP2B6_24hr: CellzDirect (CLD) Gene Expression Assay for xenobiotic metabolism (CYP2B6) at 24 hours (AID 2283686)
Procedure, shortened: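 Primary human hepatocytes dosed daily for two days with fresh solutions, harvested at 24 hours; mRNA induction quantified by qNPA chemiluminescence, gain of signal vs 0.2% DMSO vehicle. Cytotoxicity annotated from phase-contrast morphology.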

Chain of Glyceraldehyde-3-phosphate dehydrogenase (Homo sapiens) (P04406 whole entry, looked up): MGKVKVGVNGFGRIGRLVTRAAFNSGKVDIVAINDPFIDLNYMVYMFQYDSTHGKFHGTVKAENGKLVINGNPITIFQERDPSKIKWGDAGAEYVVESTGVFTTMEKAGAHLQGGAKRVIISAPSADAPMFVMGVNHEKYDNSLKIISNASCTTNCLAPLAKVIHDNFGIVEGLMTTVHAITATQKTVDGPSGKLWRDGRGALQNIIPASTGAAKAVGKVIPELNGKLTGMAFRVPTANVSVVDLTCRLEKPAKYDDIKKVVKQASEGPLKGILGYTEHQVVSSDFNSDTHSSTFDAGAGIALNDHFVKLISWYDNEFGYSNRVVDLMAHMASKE
Chain of Cytochrome P450 3A4 (Homo sapiens) (P08684 whole entry, looked up): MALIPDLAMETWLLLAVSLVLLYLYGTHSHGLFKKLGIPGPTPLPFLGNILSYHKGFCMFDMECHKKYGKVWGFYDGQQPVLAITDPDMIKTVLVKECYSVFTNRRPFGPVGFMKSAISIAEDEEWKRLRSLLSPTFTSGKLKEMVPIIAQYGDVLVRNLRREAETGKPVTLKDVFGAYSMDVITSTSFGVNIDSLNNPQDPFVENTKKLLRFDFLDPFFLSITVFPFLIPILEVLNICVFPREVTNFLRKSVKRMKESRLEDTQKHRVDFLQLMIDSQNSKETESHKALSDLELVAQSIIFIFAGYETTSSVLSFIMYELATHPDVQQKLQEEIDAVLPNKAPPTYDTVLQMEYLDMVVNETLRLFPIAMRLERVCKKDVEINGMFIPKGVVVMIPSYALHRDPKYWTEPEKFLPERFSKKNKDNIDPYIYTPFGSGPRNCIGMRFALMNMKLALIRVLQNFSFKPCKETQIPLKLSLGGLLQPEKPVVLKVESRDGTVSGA
Chain of Cytochrome P450 2C19 (Homo sapiens) (P33261 whole entry, looked up): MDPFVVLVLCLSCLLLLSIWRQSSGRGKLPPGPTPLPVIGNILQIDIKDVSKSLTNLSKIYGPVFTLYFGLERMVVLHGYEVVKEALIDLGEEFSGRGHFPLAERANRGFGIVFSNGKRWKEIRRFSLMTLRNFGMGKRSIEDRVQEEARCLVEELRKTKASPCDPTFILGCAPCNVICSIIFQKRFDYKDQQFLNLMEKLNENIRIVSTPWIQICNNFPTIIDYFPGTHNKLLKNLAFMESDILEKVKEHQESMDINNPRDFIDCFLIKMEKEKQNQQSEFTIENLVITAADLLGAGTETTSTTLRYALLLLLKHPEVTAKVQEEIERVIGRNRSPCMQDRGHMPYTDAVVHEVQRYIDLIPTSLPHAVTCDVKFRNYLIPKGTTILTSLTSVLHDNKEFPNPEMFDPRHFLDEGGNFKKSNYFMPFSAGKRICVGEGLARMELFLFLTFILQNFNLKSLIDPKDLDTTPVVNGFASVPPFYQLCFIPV

CCOCN(C(=O)CCl)c1c(C)cccc1CC
outcome [1]: inactive
outcome [2]: inactive
outcome [3]: inactive
AC50 [4]: 1.99 µM (active)
outcome [5]: inactive
outcome [6]: inactive
AC50 [7]: 1.66 µM (active)
outcome [8]: inactive
AC50 [9]: 15.5 µM (active)
outcome [10]: inactive
AC50 [11]: 0.333 µM (active)
outcome [12]: inactive
outcome [13]: inactive
AC50 [14]: 3 µM (active)
outcome [15]: inactive
outcome [16]: inactive

C[C@H]1[C@H](c2ccc(Cl)cc2)SC(=O)N1C(=O)NC1CCCCC1
outcome [1]: inactive
outcome [2]: inactive
outcome [3]: inactive
AC50 [4]: 3.97 µM (active)
outcome [5]: inactive
outcome [6]: inactive
AC50 [7]: 3.09 µM (active)
outcome [9]: inactive
outcome [10]: inactive
AC50 [12]: 35.2 µM (active)
outcome [13]: inactive
AC50 [14]: 3.56 µM (active)
outcome [15]: inactive

CNC(=O)Oc1cccc(N=CN(C)C)c1
outcome [1]: inactive
outcome [2]: inactive
outcome [3]: inactive
outcome [5]: inactive
outcome [6]: inactive
outcome [7]: inactive
outcome [8]: inactive
outcome [9]: inactive
outcome [10]: inactive
outcome [12]: inactive
outcome [13]: inactive
outcome [14]: inactive
outcome [17]: inactive

CCC(C)(NC(=O)c1cc(Cl)c(C)c(Cl)c1)C(=O)CCl (stereo not given)
AC50 [1]: 57.8 µM (active)
outcome [2]: inactive
outcome [3]: inactive
outcome [4]: inactive
outcome [5]: inactive
outcome [6]: inactive
AC50 [7]: 3.17 µM (active)
AC50 [9]: 5.78 µM (active)
outcome [12]: inactive
outcome [13]: inactive
AC50 [14]: 4.49 µM (active)
outcome [15]: inactive

COP(=S)(OC)Oc1ccc([N+](=O)[O-])cc1
outcome [1]: inactive
outcome [2]: inactive
outcome [3]: inactive
AC50 [4]: 4.2 µM (active)
AC50 [7]: 0.916 µM (active)
AC50 [9]: 16.1 µM (active)
outcome [12]: inactive
outcome [13]: inactive
outcome [14]: inactive
outcome [15]: inactive
outcome [18]: inactive
outcome [16]: inactive
AC50 [19]: 7.55 µM (active)

CC(C)(C)C(O)C(Oc1ccc(Cl)cc1)n1cncn1 (stereo not given)
AC50 [1]: 41.5 µM (active) and 65.4 µM (active)
outcome [1]: inactive
outcome [2]: inactive
outcome [3]: inactive
AC50 [4]: 2.22 µM (active)
outcome [5]: inactive
outcome [6]: inactive
AC50 [7]: 0.656 µM (active)
AC50 [9]: 52.6 µM (active) and 46.6 µM (active) and 57.3 µM (active)
outcome [10]: inactive
outcome [12]: inactive
outcome [13]: inactive
outcome [15]: inactive

CCC(C)Nc1c([N+](=O)[O-])cc(C(C)(C)C)cc1[N+](=O)[O-] (stereo not given)
outcome [1]: inactive
outcome [2]: inactive
outcome [3]: inactive
outcome [4]: inactive
outcome [5]: inactive
AC50 [7]: 1.53 µM (active)
outcome [8]: inactive
outcome [12]: inactive
AC50 [20]: 3.63 µM (active)
AC50 [14]: 3.84 µM (active)
outcome [15]: inactive

ClC1C(Cl)C(Cl)C(Cl)C(Cl)C1Cl (stereo not given)
outcome [1]: inactive
outcome [2]: inactive
outcome [3]: inactive
outcome [6]: inactive
AC50 [7]: 1.43 µM (active)
AC50 [9]: 42.6 µM (active)
outcome [12]: inactive
outcome [13]: inactive
outcome [15]: inactive

O=S(=O)(O)C(F)(F)C(F)(F)C(F)(F)C(F)(F)C(F)(F)C(F)(F)C(F)(F)C(F)(F)F
AC50 [1]: 9.61 µM (active) and 16.3 µM (active) and 13.3 µM (active)
outcome [2]: inactive
outcome [3]: inactive
outcome [4]: inactive
outcome [5]: inactive
outcome [6]: inactive
outcome [7]: inactive
outcome [8]: inactive
AC50 [9]: 23.8 µM (active) and 45.6 µM (active) and 7.44 µM (active)
outcome [13]: inactive
outcome [14]: inactive
outcome [15]: inactive

CCCN(CCC)c1c([N+](=O)[O-])cc(C(F)(F)F)cc1[N+](=O)[O-]
outcome [1]: inactive
outcome [2]: inactive
outcome [3]: inactive
AC50 [4]: 8.5 µM (active)
outcome [5]: inactive
outcome [6]: inactive
AC50 [7]: 1.27 µM (active)
AC50 [9]: 0.601 µM (active)
outcome [12]: inactive
outcome [13]: inactive
AC50 [14]: 5.68 µM (active)
outcome [15]: inactive
outcome [16]: inactive

CNC(=O)/C=C(\C)OP(=O)(OC)OC
outcome [1]: inactive
outcome [2]: inactive
outcome [3]: inactive
outcome [4]: inactive
outcome [5]: inactive
outcome [7]: inactive
outcome [9]: inactive
outcome [13]: inactive
outcome [14]: inactive
outcome [15]: inactive
outcome [16]: inactive

O=C(O)CCCOc1ccc(Cl)cc1Cl
outcome [1]: inactive
outcome [2]: inactive
outcome [3]: inactive
outcome [6]: inactive
outcome [7]: inactive
AC50 [9]: 15.6 µM (active)
outcome [10]: inactive
outcome [12]: inactive
outcome [20]: inactive
outcome [13]: inactive
outcome [14]: inactive
outcome [17]: inactive
outcome [15]: inactive
outcome [18]: inactive
